Reference: PubChem BioAssay (NCATS)
Results filed as inconclusive are left out. Unmarked numbers belong to inactive results. Calls of active or inactive are those of the source. Calls follow the shape of the dose curve; as a rule, active = well fitted curve in the direction sought with a large enough effect; inconclusive = small, poorly fitted or top-dose-only effect, or another doubt; inactive = no such curve, though single readings can be large; an effect the other way counts as inactive or inconclusive.

What follows are compounds tested against Cellular tumor antigen p53 (Homo sapiens) (UniProt P04637) (assay: Primary qHTS for small molecule compounds that upregulate eGFP-tagged delta133p53alpha (in N-terminal) cells. (AID 2060322; also: nearly all actives have a fitted effect of over 75% in size; also: potency is read from the fitted curve at half-maximal effect;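 as to activation: 0% = DMSO vehicle and 100% = reference activator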)). Conditions: NCI-H358 eGFP-delta133p53alpha fluorescence, 24 h; activation: stronger effect = higher value.
Sequence of Cellular tumor antigen p53 (Homo sapiens) (P04637 whole entry, looked up): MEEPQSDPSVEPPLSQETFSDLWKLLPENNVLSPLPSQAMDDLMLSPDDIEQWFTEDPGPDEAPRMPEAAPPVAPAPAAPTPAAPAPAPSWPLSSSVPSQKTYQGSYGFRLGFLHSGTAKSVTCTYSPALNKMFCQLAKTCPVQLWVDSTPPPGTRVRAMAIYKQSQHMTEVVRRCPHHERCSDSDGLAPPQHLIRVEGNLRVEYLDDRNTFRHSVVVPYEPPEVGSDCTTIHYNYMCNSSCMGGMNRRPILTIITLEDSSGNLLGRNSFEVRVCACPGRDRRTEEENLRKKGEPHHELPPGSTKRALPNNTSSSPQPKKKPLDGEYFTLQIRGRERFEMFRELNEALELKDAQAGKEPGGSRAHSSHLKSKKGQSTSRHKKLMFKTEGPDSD
Outline: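 NCI-H358 cells pre-induced 24 h with 10 ng/ml doxycycline to express N-terminal eGFP-delta133p53alpha, then dosed 24 h at 37C without doxycycline; fixed, Hoechst-stained, GFP intensity by laser scanning cytometry, normalized to DMSO (0%) and 57.5 uM 5-azacytidine (100%).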
`NC(=O)c1cccc2cn(-c3ccc(C4CCCNC4)cc3)nc12` (stereo not given) showed an activation of 26.7%. `CC(C)S(=O)(=O)NC[C@H](C)c1ccc(-c2ccc(CCNS(C)(=O)=O)cc2)cc1` gave an activation of -5.73%. `Cc1cc(-c2nc(-c3ccc(OC(F)(F)F)cc3)no2)nn1Cc1ccnc(N2CCN(C3CC3)CC2)c1` gave an activation of -0.955%. With `Cc1cc(C(=O)Cn2cc(C#N)ccc2=O)c(C)n1Cc1ccccc1` the activation was 6.21%. `COc1cc2ncnc(Oc3ccc(CC(=O)Nc4cnn(C(C)C)c4)cc3)c2cc1OC` was tested, and the activation was 4.77%. `CC(C)(C)c1ccc(S(=O)(=O)NCc2ccc(C(=O)Nc3cccnc3)cc2)cc1` gave an activation of 1.91%. For `c1ccc(C(OC2CCN(CCCc3nn[nH]n3)CC2)c2ccccc2)cc1`, the activation was -4.77%. For `C[C@@H]1C(=O)O[C@H]2CC34[C@H]5C[C@@H](C(C)(C)C)C36[C@@H](OC(=O)[C@@H]6O)OC4(C(=O)O5)[C@]21O` (stereo not given in full), the activation was -10%. With `Clc1ccccc1CNCC1CCC(CNCc2ccccc2Cl)CC1` (stereo not given) the activation was 29.6%. `O=S(=O)(Cc1ccccc1)Nc1ccc(-c2ccc3c(cnn3-c3ccc(F)cc3)c2)c(C(F)(F)F)c1` showed an activation of -1.91%. Compound `CCC(C)c1ccc(NC(=O)Cn2cnc3c2c(=O)n(C)c(=O)n3C)cc1` (stereo not given) has an activation of 11.5%. Work on `COC(=O)C(CC1CCCC1)c1ccc(S(C)(=O)=O)cc1` (stereo not given) yielded an activation of 0.955%. For `CCNC(=O)C1CC(F)(c2ccc(CN3CCCC3)c(F)c2)C1` (stereo not given), the activation was -9.07%. In the case of `CC[C@H](C(=O)Nc1ccccc1N1CCCC1)c1ccccc1`, the activation is reported as 2.86%. Compound `CCc1c(CC(N)=O)c2cc(OCCCP(=O)(O)O)ccc2n1Cc1ccccc1` has an activation of 2.86%. For `Nc1c(-c2ccccc2)nc(Cl)c2c(O)n[nH]c(=O)c12`, the activation was -1.91%. `CCCCOC(=O)NC(=O)C1c2ccccc2Oc2ccccc21` was tested, and the activation was -11.5%. `CC(C)N(CCCCOCC(=O)NS(C)(=O)=O)c1cnc(-c2ccccc2)c(-c2ccccc2)n1` was tested, and the activation was -4.77%. In the case of `CC(c1ncncc1F)C(O)(Cn1cncn1)c1ccc(F)cc1F` (stereo not given), the activation is reported as 0.477%. `CNc1cc2[nH]c(=O)n(-c3ccc(NC(=O)NS(=O)(=O)c4ccc(Cl)s4)cc3)c(=O)c2cc1F` was tested, and the activation was 8.11%. In the case of `CC(C)[C@@H](c1ccc(C(F)(F)F)cc1CN(Cc1cc(C(F)(F)F)cc(C(F)(F)F)c1)c1nnn(C)n1)N1CCC(C(=O)O)CC1`, the activation is reported as 6.68%. With `O=S(=O)(Nc1ccccc1N1CCCCC1)c1ccc(Cl)s1` the activation was -11.9%. Work on `CCOC(=O)CCN(C(=O)c1ccc2c(c1)nc(CNc1ccc(C(=N)N)cc1)n2C)c1ccccn1` yielded an activation of -4.77%. `CC(OC1OCCN(Cc2n[nH]c(=O)[nH]2)C1c1ccc(F)cc1)c1cc(C(F)(F)F)cc(C(F)(F)F)c1` (stereo not given) gave an activation of 20.5%. With `O=C(N[C@H](Cc1ccccc1)C(=O)O)c1sc2cc(F)ccc2c1Cl` the activation was -9.55%. Work on `O=C(NCc1cccc(O)c1)c1cc2cc(F)ccc2[nH]1` yielded an activation of 0%. In the case of `CNC(=O)COC(=O)NCCC1CCN(c2cccc(C)n2)CC1`, the activation is reported as 6.21%. For `Cn1ncnc1COc1nn2c(-c3cc(F)ccc3F)nnc2cc1C(C)(C)C`, the activation was -11.9%. `CNC(=O)c1ccccc1Nc1nc(Nc2ccc(N3CCNCC3)cc2)ncc1Cl` was tested, and the Potency was 1350 nM (active). For `COc1cc(Nc2nc3c(s2)CCCC3c2ccc(F)cc2)ccc1-n1cnc(C)c1` (stereo not given), the activation was -13.4%. `CN(C)C(=O)NC1CCC(CCN2CCN(c3cccc(Cl)c3Cl)CC2)CC1` (stereo not given) was tested, and the activation was -1.91%. Compound `CCOc1ccc(NC(=S)N2CCC(C(O)(c3ccccc3)c3ccccc3)CC2)cc1` has an activation of -0.955%. For `COc1ccncc1C(=O)NC(=O)Nc1ccc(-c2ccccc2)c(C(F)(F)F)c1`, the activation was -0.477%. `O=C(CCCN1CCN(c2ccccn2)CC1)c1ccc(F)cc1` showed an activation of -3.82%. In the case of `COc1ccc(C(=O)NCc2cc(C(C)C)no2)cc1OC1CCN(C)CC1`, the activation is reported as 4.77%. `CCCc1ccc(OCC(=O)N(Cc2nc(-c3cccnc3)no2)C(C)C)cc1` gave an activation of -11.5%. `CN[C@H](CNC(=O)N1CCC[C@@H]([C@@H](OCCNC(=O)OC)c2cccc(Cl)c2)C1)C[C@H]1CCCOC1` showed an activation of 11.5%. Work on `Cc1c(OCc2cccc(-c3ccc(C(=O)O)cc3)c2)cc2c(c1C)C(=O)C(C1CCCC1)C2` (stereo not given) yielded an activation of -8.59%. `CCO[C@H]1CN(C2CCC(O)(c3ccc4c(c3)OCO4)CC2)C[C@@H]1NC(=O)CNC(=O)c1cccc(C(F)(F)F)c1` (stereo not given in full) showed an activation of 10.5%. In the case of `O=C(NCCCn1ccnc1)c1cc(-c2ccco2)on1`, the activation is reported as -9.07%.

The compounds below were run against Aldehyde dehydrogenase, mitochondrial (Homo sapiens) (UniProt P05091) (assay: qHTS for Inhibitors of the Aldehyde Dehydrogenase Family (ALDH2) Primary screen (AID 2061308;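 also: plate controls were vehicle for no effect and reference inhibitor for full effect; nearly all actives have a fitted effect of over 55% in size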)). Conditions: ALDH2 enzyme inhibition qHTS, 1536-well; series mostly up to 56 µM.
For `NC(=O)c1cccc2cn(-c3ccc(C4CCCNC4)cc3)nc12` (stereo not given), the Potency was “inactive”. For `CC(C)S(=O)(=O)NC[C@H](C)c1ccc(-c2ccc(CCNS(C)(=O)=O)cc2)cc1`, the Potency was “inactive”. With `Cc1cc(-c2nc(-c3ccc(OC(F)(F)F)cc3)no2)nn1Cc1ccnc(N2CCN(C3CC3)CC2)c1` the Potency was “inactive”. For `Cc1cc(C(=O)Cn2cc(C#N)ccc2=O)c(C)n1Cc1ccccc1`, the Potency was “inactive”. `COc1cc2ncnc(Oc3ccc(CC(=O)Nc4cnn(C(C)C)c4)cc3)c2cc1OC` was tested, and the Potency was “inactive”. With `CC(C)(C)c1ccc(S(=O)(=O)NCc2ccc(C(=O)Nc3cccnc3)cc2)cc1` the Potency was “inactive”. In the case of `c1ccc(C(OC2CCN(CCCc3nn[nH]n3)CC2)c2ccccc2)cc1`, the Potency is reported as “inactive”. With `C[C@@H]1C(=O)O[C@H]2CC34[C@H]5C[C@@H](C(C)(C)C)C36[C@@H](OC(=O)[C@@H]6O)OC4(C(=O)O5)[C@]21O` (stereo not given in full) the Potency was “inactive”. With `Clc1ccccc1CNCC1CCC(CNCc2ccccc2Cl)CC1` (stereo not given) the Potency was “inactive”. With `O=S(=O)(Cc1ccccc1)Nc1ccc(-c2ccc3c(cnn3-c3ccc(F)cc3)c2)c(C(F)(F)F)c1` the Potency was “inactive”. `CCC(C)c1ccc(NC(=O)Cn2cnc3c2c(=O)n(C)c(=O)n3C)cc1` (stereo not given) was tested, and the Potency was “inactive”. `COC(=O)C(CC1CCCC1)c1ccc(S(C)(=O)=O)cc1` (stereo not given) was tested, and the Potency was “inactive”. With `CCNC(=O)C1CC(F)(c2ccc(CN3CCCC3)c(F)c2)C1` (stereo not given) the Potency was “inactive”. With `CC[C@H](C(=O)Nc1ccccc1N1CCCC1)c1ccccc1` the Potency was “inactive”. In the case of `CCc1c(CC(N)=O)c2cc(OCCCP(=O)(O)O)ccc2n1Cc1ccccc1`, the Potency is reported as “inactive”. With `Nc1c(-c2ccccc2)nc(Cl)c2c(O)n[nH]c(=O)c12` the Potency was “inactive”. With `CCCCOC(=O)NC(=O)C1c2ccccc2Oc2ccccc21` the Potency was “inactive”. In the case of `CC(C)N(CCCCOCC(=O)NS(C)(=O)=O)c1cnc(-c2ccccc2)c(-c2ccccc2)n1`, the Potency is reported as “inactive”. In the case of `CC(c1ncncc1F)C(O)(Cn1cncn1)c1ccc(F)cc1F` (stereo not given), the Potency is reported as “inactive”. With `CNc1cc2[nH]c(=O)n(-c3ccc(NC(=O)NS(=O)(=O)c4ccc(Cl)s4)cc3)c(=O)c2cc1F` the Potency was “inactive”. With `CC(C)[C@@H](c1ccc(C(F)(F)F)cc1CN(Cc1cc(C(F)(F)F)cc(C(F)(F)F)c1)c1nnn(C)n1)N1CCC(C(=O)O)CC1` the Potency was “inactive”. For `O=S(=O)(Nc1ccccc1N1CCCCC1)c1ccc(Cl)s1`, the Potency was “inactive”. `CCOC(=O)CCN(C(=O)c1ccc2c(c1)nc(CNc1ccc(C(=N)N)cc1)n2C)c1ccccn1` was tested, and the Potency was “inactive”. `CC(OC1OCCN(Cc2n[nH]c(=O)[nH]2)C1c1ccc(F)cc1)c1cc(C(F)(F)F)cc(C(F)(F)F)c1` (stereo not given) was tested, and the Potency was “inactive”. `O=C(N[C@H](Cc1ccccc1)C(=O)O)c1sc2cc(F)ccc2c1Cl` was tested, and the Potency was “inactive”. In the case of `O=C(NCc1cccc(O)c1)c1cc2cc(F)ccc2[nH]1`, the Potency is reported as “inactive”. `CNC(=O)COC(=O)NCCC1CCN(c2cccc(C)n2)CC1` was tested, and the Potency was “inactive”. With `Cn1ncnc1COc1nn2c(-c3cc(F)ccc3F)nnc2cc1C(C)(C)C` the Potency was “inactive”. With `CNC(=O)c1ccccc1Nc1nc(Nc2ccc(N3CCNCC3)cc2)ncc1Cl` the Potency was “inactive”. For `COc1cc(Nc2nc3c(s2)CCCC3c2ccc(F)cc2)ccc1-n1cnc(C)c1` (stereo not given), the Potency was “inactive”. In the case of `CN(C)C(=O)NC1CCC(CCN2CCN(c3cccc(Cl)c3Cl)CC2)CC1` (stereo not given), the activity change, negative = inhibition is reported as 8.14% [at 11.2 µM]. With `CCOc1ccc(NC(=S)N2CCC(C(O)(c3ccccc3)c3ccccc3)CC2)cc1` the Potency was “inactive”. With `COc1ccncc1C(=O)NC(=O)Nc1ccc(-c2ccccc2)c(C(F)(F)F)c1` the Potency was “inactive”. With `O=C(CCCN1CCN(c2ccccn2)CC1)c1ccc(F)cc1` the Potency was “inactive”. In the case of `COc1ccc(C(=O)NCc2cc(C(C)C)no2)cc1OC1CCN(C)CC1`, the Potency is reported as “inactive”. `CCCc1ccc(OCC(=O)N(Cc2nc(-c3cccnc3)no2)C(C)C)cc1` was tested, and the Potency was “inactive”. For `CN[C@H](CNC(=O)N1CCC[C@@H]([C@@H](OCCNC(=O)OC)c2cccc(Cl)c2)C1)C[C@H]1CCCOC1`, the Potency was “inactive”. In the case of `Cc1c(OCc2cccc(-c3ccc(C(=O)O)cc3)c2)cc2c(c1C)C(=O)C(C1CCCC1)C2` (stereo not given), the Potency is reported as “inactive”. For `CCO[C@H]1CN(C2CCC(O)(c3ccc4c(c3)OCO4)CC2)C[C@@H]1NC(=O)CNC(=O)c1cccc(C(F)(F)F)c1` (stereo not given in full), the Potency was “inactive”. In the case of `O=C(NCCCn1ccnc1)c1cc(-c2ccco2)on1`, the Potency is reported as “inactive”.
